JMJD2A Tudor = inhibitors of human JMJD2A Tudor domain. O75164. AlphaScreen JMJD2A-Tudor / H3K4me3 peptide binding. Potency, µM (top dose mostly 114 µM), without a hit: at the highest dose activity change, negative = inhibition, usual class: inhibitors. 390,000 tested, 4.4% active; further: on the % scale 0 is the no-effect control and ±100 the full control effect; nearly all actives have a fitted effect of over 50% in size
L3MBTL1 block = blocks human L3MBTL1. Q9Y468. AlphaScreen L3MBTL1–H3K9me1 peptide binding. Potency, µM (series often up to 57.1 µM), inactives show at the top dose activity, negative = inhibition, hits mostly inhibitors. 230,000 tested, 0.66% active. AID 485360; further: on the % scale 0 is the no-effect control and ±100 the full control effect; nearly all actives have a fitted effect of over 60% in size
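L3MBTL1 (50 nM) pre-complexed 30 min with biotinylated H3(1-15)K9me1 peptide (75 nM), then compounds added for 30 min at room temperature; AlphaScreen streptavidin donor/nickel chelate acceptor beads (10 ug/mL final) read after 30 min dark incubation.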
BAZ2B inh = BAZ2B (human) inhibition | 360,000 tested, 4.4% active | AlphaScreen BAZ2B-H3K14Ac peptide displacement | Q9UIF8 | Potency, µM (titrated, usually from 114 µM), for inactives: top-dose activity change, negative = inhibition, hits mostly inhibitors; further: on the % scale 0 is the no-effect control and ±100 the full control effect; nearly all actives have a fitted effect of over 60% in size
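Multi-concentration screen (max 110 uM) measuring displacement of acetylated histone H3 peptide from BAZ2B by AlphaScreen, using 50 nM protein, 50 nM peptide and 10 ug/mL streptavidin donor plus Ni-chelate acceptor beads.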
HP1b binding inh = HP1-beta chromodomain-methylated histone interaction inhibition. P83916. AlphaScreen HP1-beta / biotin-H3K9me3 peptide binding. Potency, µM (series often up to 114 µM), for the others: top-dose activity change, negative = inhibition, hits mostly inhibitors. 390,000 tested, 0.56% active. AID 540317; further: nearly all actives have a fitted effect of over 70% in size
Target sequence (P83916 whole entry, looked up): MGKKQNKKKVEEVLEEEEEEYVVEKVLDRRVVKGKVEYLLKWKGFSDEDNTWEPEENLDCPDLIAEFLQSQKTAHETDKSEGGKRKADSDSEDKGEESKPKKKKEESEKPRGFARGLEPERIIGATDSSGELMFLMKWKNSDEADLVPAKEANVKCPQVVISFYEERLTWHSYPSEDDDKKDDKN
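HP1-beta protein (50 nM final) preincubated 30 min at room temperature with biotinylated H3(1-18)K9me3 peptide (50 nM) in PBS pH 7.4, 0.01% Tween-20, then compound added for 30 min. AlphaScreen streptavidin donor/nickel chelate acceptor beads (10 ug/mL final), 30 min dark, luminescence read.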
G9a block = blocks human histone lysine methyltransferase G9a; 350,000 tested, 8.8% active; Potency, µM (doses to about 102 µM), for the others: top-dose activity, negative = inhibition, usual class: inhibitors; Q96KQ7; G9a H3K9 monomethylation, AlphaScreen, 2 h; AID 504332; further: on the % scale 0 is the no-effect control and ±100 the full control effect; nearly all actives have a fitted effect of over 75% in size
Target sequence (Q96KQ7 913-1193 limits assumed): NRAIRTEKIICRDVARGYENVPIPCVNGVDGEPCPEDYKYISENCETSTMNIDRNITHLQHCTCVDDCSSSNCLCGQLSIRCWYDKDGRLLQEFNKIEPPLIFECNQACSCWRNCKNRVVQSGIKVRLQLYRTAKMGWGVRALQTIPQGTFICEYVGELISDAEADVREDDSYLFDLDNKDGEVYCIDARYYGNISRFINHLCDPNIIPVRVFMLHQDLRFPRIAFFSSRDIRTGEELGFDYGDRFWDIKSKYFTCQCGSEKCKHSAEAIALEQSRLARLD
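G9a (20 nM) was preincubated 15 min with compound, then reacted 2 h at room temperature with 500 nM biotin-H3K9 peptide and 20 µM SAM. Monomethyl-H3K9 detected by AlphaScreen using anti-H3K9me1 antibody.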
GLS inhibitor = glutaminase GLS (human) inhibition; 410,000 tested, 0.21% active; Potency, µM (titrated, usually from 45.5 µM), for the others: at the top dose activity change, negative = inhibition, usual class: inhibitors; GLS enzymatic activity, qHTS titration; further: on the % scale 0 is the no-effect control and ±100 the full control effect
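hKGA; 45 mM KH2PO4 pH 8.2 + 0.02% Tween-20; cpd via pin tool; 1 mM Gln soln; GluOx/HRP/Amplex Red; RT 30 min; fluor. t0 & final.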
Starred values were filed as active, the others as inactive; ? = inconclusive; · = not tested or not shown; [ ] = another dose, or the depositor's remark. Hits are enriched below; roughly 10% of the tested compounds scored in any of these assays. The call rests on the fitted dose curve; in most records, active means well fitted curve in the direction sought with a large enough effect; inconclusive means small, poorly fitted or top-dose-only effect, or another doubt; inactive means no such curve, though single readings can be large; an effect the other way counts as inactive or inconclusive. Potency means the concentration at half of the fitted maximal effect.

SMILES | JMJD2A Tudor | L3MBTL1 block | BAZ2B inh | HP1b binding inh | G9a block | GLS inhibitor
Cc1onc(-c2ccccc2)c1C(=O)N/N=C/c1c[nH]c2ccccc12 | ? | -10% | ? | 45µM* | -28% | -63%
CCC(=O)N1CCc2cc(S(=O)(=O)NC(C(=O)NCc3ccc(OC)cc3)C(C)C)ccc21 (stereo not given) | -14% | · | · | 28% | 9%[59 µM] | 1%
C[C@H](NC(=O)[C@@H]1Cc2ccccc2CN1C(=O)OC(C)(C)C)C(=O)NC1CCCCC1 | 7% | · | -12% | 28% | 10% | -5%
CCN(CC)CCNC(=S)Nc1ccc2nc(N3CCN(C)CC3)cc(C)c2c1 | -22% | · | 1% | 52% | 45µM* | 61%
COc1cc2c3c(c1)C(C)CC(C)(C)N3C(=O)C2=O (stereo not given) | ? | -17% | ? | ? | ? | -14%
O=C(CSc1nc2ccccc2c(=O)[nH]1)c1ccc(O)c(O)c1 | 56µM* | -5%[11.4 µM] | -8% | -58% | 5%[12.7 µM] | -15%
Cc1c(C(=O)OC2CCCC2)[nH]c2c1C(=O)CC(c1ccco1)C2 (stereo not given) | ? | -24% | ? | 4% | ? | -4%
COc1ccc(OCC(O)CNC(C)c2ccccc2)cc1 (stereo not given) | -15% | · | -13% | 28% | 15% | -2%
COc1ccc(OC)c(CCNC(=O)CCc2cn(C)c3ccccc23)c1 | ? | · | ? | 10% | 71µM* | 2%
Cc1ccc(S(=O)(=O)NC(=O)c2cc(C)n(-c3ccc(N(C)C)cc3)c2C)cc1 | -32% | -12% | -35% | -2% | 45µM* | 26%
Clc1ccc2c(N/N=C/c3cccc(Br)c3)ccnc2c1 | -35% | 6% | -6% | 13% | 12%[59 µM] | 16%
COc1ccc(OC)c(NC(=O)C2CCN(S(=O)(=O)c3ccc4c(c3)CCCC(=O)N4)CC2)c1 | -18% | · | 0%[57.1 µM] | 1% | -27%[59 µM] | 0%
CC(=O)Nc1nc2n(n1)C(c1ccccc1)C=C(c1ccccc1)N2 (stereo not given) | 89µM* | -7% | 79µM* | 40% | ? | -7%
O=C(OC(C(=O)NCc1cccs1)c1ccccn1)c1cccs1 (stereo not given) | -11% | · | 56µM* | 13% | ? | 0%
COC(=O)[C@H]1[C@H]2C[C@@H]3c4[nH]c5cc(OC)ccc5c4CCN3C[C@H]2C[C@@H](OC(=O)c2ccc(N)cc2)[C@@H]1OC | ? | · | 40µM* | -15% | ? | 1%
COc1cc(OC)c(NC(=O)Cn2cnc3c(nc4n3CCCCC4)c2=O)cc1Cl | -1% | · | -1% | 26% | 10%[59 µM] | -4%
CNCCCOc1ccc(C)cc1OC | 1.6µM* | 49% | 40µM* | -37% | · | -10%
CCOc1ccc(NC(=O)Cn2c(CCC(=O)O)ccc2-c2ccc(Cl)cc2)cc1 | -32% | · | ? | 0% | -44%[59 µM] | 12%
Clc1cccc(Cl)c1NC1=NCCC1 | -12% | · | 14% | 23% | -15% | 0%
CCOc1ccc(NC(=O)C(C)n2c(=O)cc(C)c3c(C)nn(-c4ccccc4)c32)cc1 (stereo not given) | -22% | · | -2% | ? | 11%[59 µM] | -6%
CCCCn1c(-c2ccc(OC(F)F)cc2)nc2c1c(=O)[nH]c(=O)n2CC(C)C | -5% | · | 24% | 38% | 50µM* | -1%
O=C(O)c1ccc2c(c1)ncn2-c1ccc(F)c(F)c1 | -7% | · | -11% | 22% | -43%[59 µM] | -11%
CCN(CC)c1ccc(NC(=O)c2cnc3ccccn3c2=O)c(C)c1 | 45µM* | · | ? | ? | 1.8µM* | 16%
O=S(=O)(O)c1cc(I)c(O)c2ncccc12 | · | · | · | · | ? | 56%
COc1cccc(C(=O)NNc2c3ccccc3nc3ccccc23)c1 | ? | · | ? | -31% | -65% | ?
SMILES | JMJD2A Tudor | L3MBTL1 block | BAZ2B inh | HP1b binding inh | G9a block | GLS inhibitor
COc1cccc(CNCc2cccnc2)c1OCc1ccccc1 | 3% | -1% | ? | 21% | 79µM* | -5%
CCCCCCC1CC(CCc2nc(=S)[nH][nH]2)C(=O)O1 (stereo not given) | 32µM* | -1% | 0% | -17% | 1.6µM* | -14%
CC1CCN(c2nc3ccc(C(=O)N4CCN(Cc5ccc6c(c5)OCO6)CC4)cc3s2)CC1 | ? | · | ? | 15% | 28µM* | -3%
COCCCNCCCOc1ccc(Cl)cc1Br | 0.89µM* | 1% | ? | ? | ? | ·
O=C(c1ccco1)N1CCc2[nH]nc(-c3ccccc3)c2C1 | -15% | · | -33% | 42% | 79µM* | -6%
CCc1cc2ccccc2nc1SCC(=O)N1CCN(C(=O)c2ccco2)CC1 | -14% | 2% | ? | 30% | 50µM* | 6%
Cc1c(Cl)cccc1NC(=O)c1cc2sccc2n1Cc1ccc(F)cc1 | -22% | · | -2% | 28% | -41%[59 µM] | 3%
NNC(=O)c1cc(-c2cccs2)nc2ccccc12 | -16% | 0% | -15% | 56% | 9% | 24%
O=C(CN1CCN(c2ccccc2O)CC1)Nc1cc([N+](=O)[O-])ccc1Cl | -35% | -16% | -35% | 3%[57 µM] | 45µM* | 13%
CCOc1ccc2cc(C3CC(c4ccco4)=NN3S(=O)(=O)c3ccccc3)c(Cl)nc2c1 (stereo not given) | -34% | -1% | ? | -7% | 10µM* | 10%
COc1ccccc1NC(=O)c1cc(S(=O)(=O)NCCC2=CCCCC2)ccc1F | -6% | · | 8% | 43% | 2%[59 µM] | 3%
Cc1cc(C=C2C(=O)c3ccccc3C2=O)c(C)n1-c1cccc(C(=O)O)c1 | -38% | · | ? | -15% | 40µM* | 9%
S=c1[nH]nc(CSCc2ccccc2Cl)n1-c1ccccc1 | 11% | 0% | -4% | 18% | · | ·
COc1cccc(OC)c1OCCN(C)C | 1µM* | · | 35µM* | ? | ? | -3%
O=C(c1cc2c(=O)n3ccccc3nc2s1)N1CCc2ccccc2C1 | · | 4% | -12% | · | 40µM* | ·
COc1cc(/C=C/C(=O)O)cc(OC)c1O | -5% | · | · | 21% | · | 54%
O=C(c1ccc(Cl)cc1[N+](=O)[O-])N(Cc1ccccc1)Cc1ccccc1 | · | -6% | ? | · | 79µM* | ·
O=C(O)/C=C\C(=O)Nc1ccc(N2CCN(c3cccc(Cl)c3)CC2)cc1 | -11%[11.4 µM] | -12% | 35µM* | ? | · | 7%
